The test system of one test is TAB113. The test is described as follows: qHTS profiling for inhibitors of Plasmodium falciparum proliferation (AID 504749). Also: nearly all actives have a fitted effect of over 60% in size. The note with it: P. falciparum in erythrocytes, SYBR Green DNA, 72 h; series mostly up to 28.7 µM. A digest of the protocol:
(§1)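 P. falciparum-infected erythrocytes (0.3% parasitemia, 2.5% hematocrit final) were exposed to compounds for 72 h at 37 C in 5% CO2, then lysed with SYBR Green buffer overnight at room temperature; parasite DNA fluorescence was normalized to artemisinin and DMSO controls.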
On the technique in general: qHTS replaces the single test concentration by a dilution series.

The next test deals with W2. The test is described as above. The note with it: P. falciparum in erythrocytes, SYBR Green DNA, 72 h; series mostly up to 28.7 µM. The essentials:
as §1

The test system of another test is CRL-7250. The test is described as follows: Cytotoxic Profiling of Annotated Libraries Using Quantitative High-Throughput Screening (AID 1296008). Also: nearly all actives have a fitted effect of over 60% in size. As to max response: % is scaled to controls: 0 for no effect and ±100 for the full control effect. The following applies: Five cell lines viability, CellTiter-Glo ATP luminescence, 48-72 h; max response: hits give low values. The essentials:
(§2)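 Compounds were pin-transferred onto cells and incubated 48 or 72 hr at 37 degree Celsius, 95% humidity. CellTiter-Glo was added, plates sat 10 min at room temperature, then ATP-coupled luminescence was imaged as the viability read-out.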

Test [1] relates to HaCat. The description is as above. The following applies: Five cell lines viability, CellTiter-Glo ATP luminescence, 48-72 h; max response: hits give low values. The essentials: as §2
(In general: In ATP-based viability assays light output follows the ATP content of the culture.)

The test system of another test is KB-3-1. The description is as above. The following applies: Five cell lines viability, CellTiter-Glo ATP luminescence, 48-72 h; max response: hits give low values. The essentials: as §2
Another test deals with NIH3T3. The test is described as above. The note with it: Five cell lines viability, CellTiter-Glo ATP luminescence, 48-72 h; max response: hits give low values. The essentials: as §2
The test system of a further test is MCC-13. Kind of test: qHTS assay to identify novel small-molecules to repurpose for Merkel cell carcinoma treatment (AID 1296009). Also: nearly all actives have a fitted effect of over 60% in size. The note with it: MCC and control cell lines, CellTiter-Glo viability, 72 h; series mostly up to 46 µM. A digest of the protocol:
(§3)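 Cells exposed to NPC (8-point) and MIPE (11-point) compound dilutions for 72 hr at 37 degree celsius; viability read by CellTiter-Glo luminescence, normalized to no-cell and DMSO in-plate controls.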

The subject of a further test is MKL-1. Described as above. The note with it: MCC and control cell lines, CellTiter-Glo viability, 72 h; series mostly up to 46 µM. The essentials: as §3
The next test has as its system UISO. The description is as above. The note with it: MCC and control cell lines, CellTiter-Glo viability, 72 h; series mostly up to 46 µM. A digest of the protocol: as §3
In another test the test system is C33A. Kind of test: Primary qHTS to identify gynecologic anti-cancer compounds using libraries of approved drugs and bioactive compounds (AID 1345084). Also: nearly all actives have a fitted effect of over 55% in size. The note with it: Gynecologic cancer cell panel viability, ATPlite luminescence, 48 h; series mostly up to 57.5 µM. A digest of the protocol: (§4)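 Measured: luminescence after ATPlite addition (15 min, RT). Exposure: 48 h, 37 C, 5% CO2.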

In the next test the test system is CAOV3. The description is as above. The following applies: Gynecologic cancer cell panel viability, ATPlite luminescence, 48 h; series mostly up to 57.5 µM. A digest of the protocol:
as §4

For the next test, the system named is CASKI. The test is described as above. The following applies: Gynecologic cancer cell panel viability, ATPlite luminescence, 48 h; series mostly up to 57.5 µM. The essentials:
as §4

The subject of a further test is MKL-2. The test is described as follows: qHTS assay to identify novel small-molecules to repurpose for Merkel cell carcinoma treatment (AID 1296009). Also: nearly all actives have a fitted effect of over 60% in size. The following applies: MCC and control cell lines, CellTiter-Glo viability, 72 h; series mostly up to 46 µM. The essentials: as §3
The test system of the next test is WaGa. Described as above. The note with it: MCC and control cell lines, CellTiter-Glo viability, 72 h; series mostly up to 46 µM. The essentials:
as §3

The test system of a further test is MCC-26. The description is as above. The note with it: MCC and control cell lines, CellTiter-Glo viability, 72 h; series mostly up to 46 µM. A digest of the protocol: as §3
The next test has as its system TAB165. Kind of test: qHTS profiling for inhibitors of Plasmodium falciparum proliferation (AID 504749). Also: nearly all actives have a fitted effect of over 60% in size. The following applies: P. falciparum in erythrocytes, SYBR Green DNA, 72 h; series mostly up to 28.7 µM. The essentials:
as §1

The test system of test [2] is HACAT. The test is described as follows: qHTS assay to identify novel small-molecules to repurpose for Merkel cell carcinoma treatment (AID 1296009). Also: nearly all actives have a fitted effect of over 60% in size. The note with it: MCC and control cell lines, CellTiter-Glo viability, 72 h; at 44.8 µM (top of the series) unless noted. The essentials:
as §3

The next test has as its system HEK293. Kind of test: Cytotoxic Profiling of Annotated Libraries Using Quantitative High-Throughput Screening (AID 1296008). Also: nearly all actives have a fitted effect of over 60% in size. As to max response: % is scaled to controls: 0 for no effect and ±100 for the full control effect. The following applies: Five cell lines viability, CellTiter-Glo ATP luminescence, 48-72 h; max response: hits give low values. A digest of the protocol: as §2

Inconclusive results are not listed. A number with no mark means an inactive call. Calls of active or inactive are those of the source. Calls follow the shape of the dose curve; as a rule, active = well fitted curve in the direction sought with a large enough effect; inconclusive = small, poorly fitted or top-dose-only effect, or another doubt; inactive = no such curve, though single readings can be large; an effect the other way counts as inactive or inconclusive.
Potency is read from the fitted curve at half-maximal effect.

For the molecule `O=C1[C@H]2CCCC[C@H]2C(=O)N1CCCCN1CCN(c2nsc3ccccc23)CC1`, the Potency entry with TAB113, in the test with MCC-13, with MKL-1, with C33A, in the test on CAOV3 and in the test with CASKI was “inactive” throughout. Besides, the Potency with W2 was 15.1 µM (active); with UISO, 10.6 µM (active). Also, the outcome in the test with CRL-7250 was inactive. In addition, the max response with HaCat [1] was -5.6%; in the test on KB-3-1, 2.4%; with NIH3T3, 2.44%.
For the molecule `C[C@@H]1C[C@H]2[C@@H]3CCC4=CC(=O)C=C[C@]4(C)[C@@]3(F)[C@@H](O)C[C@]2(C)[C@H]1C(=O)CO`, the Potency result in the test on TAB113, in the test on MCC-13, in the test on MKL-1, with MKL-2, in the test with UISO and with WaGa was “inactive” in each case. Further, the Potency entry in the test on C33A, in the test on CAOV3 and in the test on CASKI was “inactive” in each case. Also, the max response with CRL-7250 is -8.13%; with HaCat [1], -8.02%; in the test with KB-3-1 it was 11.3%; with NIH3T3, -2.44%.
`CCN(CCCc1ccccc1)CCCc1ccccc1`: in the test on W2, the Potency is 1.28 µM (active). The outcome in the test on CRL-7250 was inactive. Besides, the results for the max response in the test with HaCat [1] and in the test on KB-3-1 were 0.9% and -18.5%, respectively. Besides, the Potency result in the test on MCC-13, with MCC-26, in the test with MKL-1, with UISO, in the test on WaGa and in the test on C33A was “inactive” throughout. The Potency result in the test on CASKI was “inactive”.
Regarding `CN1CCC(=C2c3ccccc3Sc3ccccc32)CC1`, the Potency in the test with TAB113 is 11.2 µM (active); in the test on TAB165 it was 7.94 µM (active); with W2 it was 2.13 µM (active); in the test with MKL-2, 13.3 µM (active). The max response in the test on CRL-7250 was -1.99%; with KB-3-1 it was -16.3%; in the test on NIH3T3 it was -14.3%. Besides, the molecule was called inactive in the test on HaCat [1] and in the test with HACAT [2]. Besides, the Potency entry in the test with MCC-13, in the test on C33A and with CASKI was “inactive” throughout.
Turning to `c1ccc(CNCCNCc2ccccc2)cc1`, the Potency in the test on W2 is 4.26 µM (active). Further, the max response in the test on CRL-7250 is -8.49%; in the test with KB-3-1, -3.68%. Further, the outcome in the test on HaCat [1] and in the test on HACAT [2] was inactive. The Potency entry in the test with MCC-13, with MCC-26, in the test on MKL-1, with UISO, with WaGa and in the test with C33A was “inactive” each time. Also, the Potency entry in the test with CAOV3 and with CASKI was “inactive” each time.
On to `COc1cccc2c1C(=O)c1c(O)c3c(c(O)c1C2=O)C[C@@](O)(C(C)=O)C[C@@H]3O[C@H]1C[C@H](N)[C@H](O)[C@H](C)O1`, for which the Potency in the test with TAB113 is 5.01 µM (active); in the test on TAB165, 2.24 µM (active); in the test on W2, 1.35 µM (active); with CRL-7250 it was 0.075 µM (active); in the test on HEK293 it was 0.0473 µM (active); in the test on NIH3T3, 0.133 µM (active). Further, the Potency with MCC-13 was 1.06 µM (active); with MCC-26, 0.944 µM (active); in the test on MKL-1 it was 0.0237 µM (active); with MKL-2, 0.0106 µM (active); in the test on UISO, 0.211 µM (active); with WaGa, 0.0237 µM (active). The Potency is 0.631 µM (active) with C33A and 0.708 µM (active) with CASKI.
As to `C=C1C[C@H]2[C@@H]3C=C(C)C4=CC(=O)CC[C@]4(C)[C@H]3CC[C@]2(C)[C@@]1(OC(C)=O)C(C)=O`, the max response was 1.09% in the test with CRL-7250, -2.22% in the test with HaCat [1], 17.3% with KB-3-1 and -3.66% in the test on NIH3T3. The Potency entry in the test on MCC-13, with MKL-1, in the test with UISO, in the test with C33A, with CAOV3 and in the test on CASKI was “inactive” in each case.

These data come from PubChem BioAssay (NCATS).
